From PubChem BioAssay
BioA inh = M. tuberculosis BioA enzyme inhibitors, primary screen, biochemical, plate reader, single point, HTS; inhibition, % at 9.99 µM; actives 0.096% (n = 360,000); 7,8-diaminopelargonic acid synthase BioA (Mycobacterium tuberculosis); purified M. tuberculosis BioA enzyme; in the data active means inhibition above about 40%
TcdB inh = TcdB glycohydrolase inhibitors, primary screen, biochemical, single point, plate reader | Toxin B (Clostridioides difficile), P18177 | TcdB glycohydrolase enzymatic assay | inhibition, % at 9.99 µM | actives 0.24% (n = 350,000) | AID 652162, 2013; in the data active means inhibition above about 10%
Yp Topo-I inh = Yersinia pestis topoisomerase I inhibitors, primary screen, biochemical, cleavage product accumulation, plate reader, single point. DNA topoisomerase I (Yersinia pestis CO92). Y. pestis Topo-I cleavage product accumulation. activity, % at 10 µM. actives 0.064% (n = 360,000). AID 504884, 2011; in the data active means activity above about 50%, passing the limit was not always enough
DUSP3 inh = VHR1 phosphatase inhibitors, primary screen, biochemical, absorbance, uHTS; inhibition, % at 13.3 µM; Dual specificity protein phosphatase 3 (Homo sapiens), P51452; recombinant VHR phosphatase, pNPP absorbance; actives 0.52% (n = 290,000); AID 1654, 2009; in the data active means inhibition above about 50%
BH1578 lux ind = inducers of Vibrio cholerae quorum light production without autoinducers, primary screen, BH1578 luxS cqsA deficient, single point | V. cholerae BH1578 lux reporter, luminescence, 6 h | activation, % at 18.7 µM | actives 0.16% (n = 350,000) | AID 588436, 2011; in the data active means activation mostly above about 9.7%, no sharp cut-off
Starred values were filed as active, the others as inactive; i = inactive; . = no result given. Hits are enriched below; roughly 0.73% of the tested compounds scored in any of these assays.

SMILES | BioA inh | TcdB inh | Yp Topo-I inh | DUSP3 inh | BH1578 lux ind
O=C(NCc1cccnc1)c1sc2cc(Cl)ccc2c1Cl | 7 | . | 12 | 50* | 0
C[C@@H]1CCCCO[C@H](CN(C)C(=O)Nc2ccccc2)[C@H](C)CN([C@@H](C)CO)C(=O)c2cc(NC(=O)C3CCCCC3)ccc2O1 | -1 | 1 | . | . | .
Cc1ccc2c(CC(=O)OCc3cc(=O)n4c(n3)sc3ccccc34)coc2c1 | -2 | . | -3 | 11 | -1
CCn1c(SCC(=O)NCC(=O)Nc2ccc(F)cc2)nnc1-c1cccs1 | 6 | . | 2 | 30 | 25*
Cc1ccc(S(=O)(=O)NCC[C@H]2CC[C@H](NS(=O)(=O)c3ccccc3Cl)[C@@H](CO)O2)cc1 | 2 | 1 | . | . | .
CO[C@@H]1CN(C)C(=O)c2ccc(NC(=O)C3CCCCC3)cc2OC[C@H](C)NC[C@@H]1C | 2 | 2 | . | . | .
C=CCN1C(=O)c2ccc(C(=O)N(C)CC(=O)Nc3ccccc3Cl)cc2C1=O | . | -1 | -1 | . | -1
Nc1cc(=O)[nH]c(SCC(=O)Nc2ccccc2Sc2ccc(Cl)cc2)n1 | . | 10* | 2 | 22 | 0
Fc1cccc(NC(=S)NNc2ccccc2)c1 | 2 | -1 | -1 | 24 | -2
O=C(CCS(=O)(=O)c1cccs1)Nc1ccc(C(=O)NCc2ccccc2)cc1 | . | . | 11 | 53* | 0
OCCNc1nc(Nc2ccccc2)nc2ccccc12 | 1 | . | -4 | -5 | 17*
Cc1cn([C@H]2C[C@H](N=[N+]=[N-])[C@@H](CO)O2)c(=O)[nH]c1=O | -1 | 1 | -2 | 16 | 35*
COc1ccc(-c2noc(CCC(=O)N3CCN(c4cccc(OC)c4)CC3)n2)cc1 | 1 | 0 | 32 | . | -1
Nc1ccc(OCCCc2c(N)nc(N)nc2N)cc1 | -1 | 12* | -17 | 13 | 1
Fc1cccc(CCN2C(=S)NC[C@@H]2Cc2ccccc2)c1 | 2 | 0 | 34 | 0 | 0
O=C(Nc1ccc(F)cc1)N1CCCCN2[C@H](CO)[C@@H](c3ccc(C4=CCCCC4)cc3)[C@H]2C1 | 0 | 1 | . | . | .
CCOC(=O)c1sc2cc([N+](=O)[O-])cc(SCC(=O)OC)c2c1N | 2 | . | 7 | -12 | -1
CCOC(=O)c1ccc(-n2c(CCC(=O)O)ccc2-c2ccc(F)cc2)cc1 | 2 | 17* | 8 | -20 | 0
CCC(=O)N1CC(=O)N2[C@@H](CO)[C@H](c3ccc(C#CC4CCCCC4)cc3)[C@@H]2C1 | . | 3 | . | . | .
Cc1cc2cc3c(cc2nc1SCC(=O)O)OCCO3 | 1 | . | 11 | 22 | -1
C[C@@H]1CN([C@H](C)CO)C(=O)c2c(c3ccccc3n2C)-c2ccccc2CO[C@@H]1CN(C)C(=O)C1CC1 | -1 | -1 | . | . | .
COc1ccc(CNC(=O)C2CCCN(c3nc4ccccc4o3)C2)c(OC)c1 (stereo not drawn) | . | 0 | 28 | 53* | 0
Cc1cc2ccccn2c1C(=O)c1ccc(N/N=C/c2ccc(C(=O)O)cc2)c([N+](=O)[O-])c1 | . | -1 | -2 | 83* | i
COc1cc2[nH]c3c(=O)n(CCN4CCCCC4)cnc3c2cc1OC | 0 | . | 17 | 53* | 0
C#CCN(C[C@@H](CC(C)C)NC(=O)OC(C)(C)C)S(=O)(=O)c1ccc(Br)cc1F | 0 | 1 | 53* | . | -1
SMILES | BioA inh | TcdB inh | Yp Topo-I inh | DUSP3 inh | BH1578 lux ind
COc1ccc(Cc2c(-c3ccc(F)cc3)nc3ccc(C)cn23)c(C)c1 | . | 1 | . | . | .
COc1ccc(C(=O)C[n+]2ccccc2/C=N/O)cc1 | . | 0 | 5 | 3 | i
CSc1ncccc1C(=O)NCC1CCCCC1 | 2 | 1 | 1 | 51* | i
COc1ccc(C(=O)N(C)C2CCN(C)CC2)cc1S(=O)(=O)Nc1cc(Cl)ccc1Cl | . | . | . | 52* | .
C/C=C/c1ccc2c(c1)O[C@@H](CN(C)Cc1cccc(F)c1)[C@@H](C)CN([C@@H](C)CO)S2(=O)=O | 4 | 1 | . | . | .
COc1ccc(-c2nc(CN3CCN(Cc4cccc(Cl)c4)CC3)c(C)o2)cc1 | 2 | 1 | 28 | -6 | i
O=[N+]([O-])c1ccc(/C=N/Nc2ccccn2)cc1 | -3 | 0 | 0 | 58* | -3
O=C(NCc1cccc(CNC(=O)C(=O)NCC2CCCO2)c1)C(=O)NCC1CCCO1 (stereo not drawn) | . | 2 | 1 | 25 | 227*
Nc1c(C(=O)Nc2ccc(S(=O)(=O)N3CCCC3)cc2)sc2nc3cc4c(cc3cc12)CCC4 | . | . | 0 | 51* | i
COc1ccc(NC(=O)N2CC(=O)N3[C@@H](CO)[C@@H](c4ccc(-c5ccc(C)cc5)cc4)[C@@H]3C2)cc1 | . | 0 | . | . | .
COc1cccc(CC(=O)NC2CCCN(Cc3ccc(Cl)cc3)C2)c1 (stereo not drawn) | 2 | 0 | 30 | 53* | 19
C[C@H]1CN([C@@H](C)CO)S(=O)(=O)c2ccc(-c3ccncc3)cc2O[C@@H]1CN(C)Cc1ccc(Oc2ccccc2)cc1 | 0 | 20* | . | . | .
O=C(CSc1nnc(-c2ccccc2Cl)o1)N1CCCCC1 | 3 | 0 | 2 | 2 | 0
O=C(Oc1cccc(OC(=O)c2ccco2)c1)c1ccco1 | 0 | 1 | 2 | 56* | 0
COc1cccc(C(=O)NC(C)C(c2cccs2)N2CCOCC2)c1 (stereo not drawn) | 2 | 0 | 4 | 53* | -1
O=C(N/N=C/c1ccc(O)cc1)NC12CC3CC(CC(C3)C1)C2 | 1 | 19* | -3 | -7 | i
Cc1ccccc1Nc1ccc2nonc2c1[N+](=O)[O-] | -1 | 0 | 1 | 6 | -10
CC(C)CC1NC(=O)c2cc3ccccc3cc2-n2c1nc1cc(Cl)ccc1c2=O (stereo not drawn) | 0 | 0 | 54* | . | i
CN1CC(=O)N/C1=N\C(=O)Nc1ccc(O)cc1 | 0 | 13* | 6 | . | i
CCN(CC)c1ccc(C=NCCNS(=O)(=O)c2ccc(C)cc2)cc1 | -2 | 1 | 1 | 57* | i
C=CCn1cccc(C(=O)Nc2ccc(N(C)C)cc2)c1=O | 0 | -6 | -6 | 56* | i
CCN(C(=O)COC(=O)c1cccnc1SC)C1CCCCC1 | 0 | 15* | 4 | . | i
C[C@@H]1CCCCO[C@H](CN(C)C(=O)Nc2ccc(C(F)(F)F)cc2)[C@H](C)CN([C@H](C)CO)C(=O)c2cc(NS(=O)(=O)c3cccs3)ccc2O1 | -7 | 0 | . | . | .
CCOc1ccc(Oc2ccc(S(=O)(=O)N3CCOCC3)cc2NC(=O)C2=COCCO2)cc1 | -2 | 3 | 62* | . | i
O=C(C[C@H]1CC[C@H](NC(=O)C2CC2)[C@H](CO)O1)NCc1ccccc1Cl | 1 | 1 | . | . | .
C[C@H]1CCCCO[C@@H](CN(C)C(=O)NC2CCCCC2)[C@@H](C)CN([C@@H](C)CO)C(=O)c2cc(NS(=O)(=O)c3cn(C)cn3)ccc2O1 | 2 | 1 | . | . | .
CN(C)C(=O)c1ccc(NC(=O)c2sccc2-c2ccccc2)cc1 | 3 | 1 | 2 | 57* | 0
